High-throughput results as filed in PubChem BioAssay.
Shown are actives, neighbours in structure and some others; about 2.1% of the full set was active somewhere.
PrPC TRFRET: reduces human prion protein on the cell surface. P04156. cell surface PrPC, TR-FRET read-out. inhibition, % at 13.8 µM. 370,000 tested, 0.43% active. AID 720596; in the data active = inhibition above about 24%; also: 0% = median of the test wells and 100% = reference compound wells
VHR inh abs: blocks human VHR1 dual specificity phosphatase | P51452 | recombinant VHR phosphatase, pNPP absorbance | inhibition, % at 13.3 µM | 290,000 tested, 0.52% active; in the data active = inhibition above about 50%
PrP UTR inh: suppresses PrP 5' UTR mRNA reporter expression; cell-based PrP 5' UTR mRNA reporter, plate reader; inhibition, % (concentration not given with the values); 340,000 tested, 0.35% active; AID 488862; in the data active = inhibition above about 52%; also: 0 = median of the neutral control wells
MazF activator: MazEF (E. coli) toxin RNase activation; 350,000 tested, 0.32% active; activation, % at 20 µM; AID 504720; FAM/BHQ RNA-DNA oligo cleavage fluorescence, 5 h; in the data active = activation above about 50%
PfHsp40 yeast: rescue of PfHsp40-mediated yeast toxicity; growth rescue, % at 12.5 µM; AID 504582; S. cerevisiae expressing PfHsp40, growth rescue, ATP luminescence; 340,000 tested, 0.68% active; in the data active = growth rescue above about 28%, passing the limit was not always enough; inconclusive = no clear call, values can overlap the other calls;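 also: yeast W303a lacking pdr1 and pdr3 grown in galactose medium; growth measured after three days at 30 °C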
BJeLR viability: BJeLR cell viability loss; BJeLR (HRASV12) viability, CellTiter-Glo ATP luminescence, 48 h; AID 1554; 300,000 tested, 0.17% active; inhibition, % (test concentration not listed); in the data active = inhibition above about 50%; inconclusive = no clear call, values can overlap the other calls
PrPC TRFRET cf: cell surface PrPC inhibition, TR-FRET confirmation; inhibition, % at 13.8 µM; shares compounds with PrPC TRFRET; cell surface PrPC level; AID 743200; 1,500 tested, 65% active; in the data active = inhibition above about 25%
LD9 tox: LD9 cell cytotoxicity, PrPc inhibitor counter-screen. 1,500 tested, 29% active. inhibition, % at 13.8 µM. LD9 cells cytotoxicity, luminescence viability. shares compounds with PrPC TRFRET; in the data active = inhibition above about 9.5%
* = called active by the depositor; ? = inconclusive; . = not tested or not shown.

SMILES	PrPC TRFRET	VHR inh abs	PrP UTR inh	MazF activator	PfHsp40 yeast	BJeLR viability	PrPC TRFRET cf	LD9 tox
Cc1ccc(NS(=O)(=O)c2ccc3c(c2)NC(=O)CCS3)cc1C	24.7*	-0.7	-6.6	-3.5	-0.7	2.7	18.0	27.3*
COC(=O)CSc1nc(Cc2ccccc2)nc2ccccc12	67.7*	-1.3	-17.8	1.0	2.4	7.5	91.1*	-7.2
Cc1ccnc2c1ccc1cccnc12	35.1*	.	25.9	-3.5	0.8	.	37.8*	34.9*
C[C@@H]1[C@H]2CCCC[C@H]2CN(C(=O)OC(C)(C)C)[C@@H]1c1cn(Cc2ccccc2)c2ccc(F)cc12	-3.5	.	-19.4	-3.4	-1.2	.	.	.
CCOc1ccc(NC(=O)COC(=O)c2ccc3ncsc3c2)cc1OCC	-3.2	.	-19.4	-0.7	.	.	.	.
COc1cccc(OC(=O)CSc2nnc(-c3ccccc3Br)o2)c1	32.4*	14.2	-24.9	-4.4	-0.1	9.4	38.2*	1.4
Cc1ccc(SC(CC(=O)c2ccc(F)cc2)C(=O)O)cc1 (configuration not stated)	1.9	-22.5	-16.3	3.2	1.5	-8.4	.	.
CCOc1ccc(N2C(=O)CC(Sc3nc(-c4cccs4)cc(C(F)(F)F)c3C#N)C2=O)cc1 (configuration not stated)	24.8*	41.1	-8.9	-18.3	0.3	-4.7	10.5	-3.5
O=c1oc2cc(O)ccc2c2ccccc12	28.1*	10.4	-5.0	3.9	0.7	-2.9	32.7*	0.5
CC(C)C(=O)NNC(=O)c1csc(-c2cccs2)n1	-9.6	12.5	-4.0	9.2	-0.8	2.0	.	.
COc1ccc(C(C)(C)C)cc1NC(=O)Nc1ccc2c(c1)OCO2	24.9*	13.2	-7.3	9.1	15.1	-4.5	16.4	-0.9
CC1(O)CC(C)(C)C(C#N)C(=O)N1 (configuration not stated)	6.0	.	-24.0	9.8	2.5	.	.	.
COC(=O)C(C)Oc1ccc(Cc2ncc(C(F)(F)F)cc2Cl)cc1 (configuration not stated)	62.1*	.	-33.5	-1.4	0.7	-3.2	0.1	-10.7
COc1ccc(C(=O)Nc2ncccc2C)cc1S(=O)(=O)N1CCCc2ccccc21	-4.4	.	-11.7	-8.5	-2.0	-2.6	.	.
CN(CCOc1ccc(Cl)cc1)C(=O)c1cccc(S(=O)(=O)N2CCN(Cc3ccccc3)CC2)c1	17.9	.	-7.7	-0.3	1.1	.	.	.
COc1cc(C(=O)Nc2ccc3c(c2)ncn3C)cc(OC)c1OC	77.1*	0.1	-12.2	-4.3	-0.1	29.2	73.4*	0.0
CN=C(Nc1cccc(Cl)c1)SC1CC(=O)N(c2ccc(OC)cc2)C1=O (configuration not stated)	29.5*	-12.1	-18.9	6.5	7.7	-0.8	1.6	-2.2
COC(CNC(=O)[C@H](Cc1c[nH]c2ccccc12)NC1(C(=O)NCc2ccccc2)CCCCC1)OC	-5.6	.	.	.	.	.	.	.
O=C(Nc1ccc(Br)cc1)OC1CC2CC1[C@H]1CCCCN1[C@H]2Cc1ccccc1 (some centres not stated)	3.3	.	.	.	.	.	.	.
COCc1cc(C)nc(SCc2ccccc2Cl)c1C#N	25.2*	44.5	-4.0	-12.7	-0.5	-18.2	6.5	-4.1
CCN1C(=O)[C@H]2[C@@H](c3ccc(OC)cc3)N[C@]3(CCCN(Cc4ccc(C(F)(F)F)cc4)C3=O)[C@H]2C1=O	-2.0	.	.	-0.1	.	.	.	.
COc1cccc(NC(=O)C2(C)CCN2CC2CCCCC2)c1 (configuration not stated)	-6.7	.	.	.	.	.	.	.
CCC(Sc1ccc2nnc(-c3ccc(F)cc3)n2n1)C(=O)O (configuration not stated)	38.0*	18.6	-15.6	3.6	-1.4	10.9	57.7*	-7.6
CC(C)c1ccccc1OCC(=O)N(C)CC(=O)Nc1ccc(F)cc1	6.3	.	0.0	4.6	0.9	-7.4	.	.
Cc1ccc(S(=O)(=O)N/N=C2/CCCCC2C2CCCCC2)cc1[N+](=O)[O-] (configuration not stated)	4.7	0.1	-7.4	0.8	-0.5	-1.5	.	.
CC1(C)Cc2nc(-c3ccccc3)nc(SCC(=O)N3CCOCC3)c2CO1	9.2	38.7	-6.2	3.6	-1.2	-5.1	.	.
